Of roughly 8,800 targets only a part is listed; those with a hit were picked by preference. About 0.5% of all pairs of compound and target were hits. Values without a mark were called inactive.
Experiments:
Assay in all cases: log2 fold change, soluble protein after heating vs DMSO (PISA); higher = thermal stabilisation; K562 lysate, 10 uM; active = over 0.2 and 3.5 SD of the protein, either way, in both replicates (recomputed)
[1] = compound: Cc1cn(-c2cc(NC(=O)c3ccc(C)c(Nc4nccc(-c5cccnc5)n4)c3)cc(C(F)(F)F)c2)cn1 [nilotinib]
Outline: (§1)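 Values give the log-two fold change in thermal stability against solvent controls, from duplicates. Crude K562 extract at 1 mg/mL protein, made by dounce homogenisation in PBS pH 7.4 with 1 mM MgCl2, was treated with 10 μM compound for 30 min. After 3 min heating across 48°C-58°C, aliquots were pooled, adjusted to 0.5% NP-40 at 4°C and centrifuged at 21,000xg for 90 min. The supernatant was measured by TMTpro 16plex LC-MS/MS with channel sums equalised.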

[2] = compound: Cc1nc(Nc2n[nH]c3c2CN(C(=O)N[C@H](CN(C)C)c2ccccc2)C3(C)C)c2sccc2n1
Outline: as §1

[3] = compound: Cc1nc(Nc2ncc(C(=O)Nc3c(C)cccc3Cl)s2)cc(N2CCN(CCO)CC2)n1 [dasatinib]
Outline: as §1

[4] = compound: Cc1ncc(-c2ccnc(Nc3ccc(S(C)(=O)=O)cc3)n2)n1C(C)C
Outline: as §1

[5] = compound: Cn1cc(-c2ccc3c(c2)CCN3C(=O)Cc2cccc(C(F)(F)F)c2)c2c(N)ncnc21
Outline: as §1

[6] = compound: Cn1cc(CNCC2CCN(c3ncc(C(=O)NO)cn3)CC2)c2ccccc21 [quisinostat]
Outline: as §1

[7] = compound: Cn1cncc1[C@@](N)(c1ccc(Cl)cc1)c1ccc2c(c1)c(-c1cccc(Cl)c1)cc(=O)n2C [tipifarnib]
Outline: as §1

[8] = compound: NC(=O)Nc1cc(-c2cccc(F)c2)sc1C(=O)N[C@H]1CCCNC1
Outline: as §1

[9] = compound: NC(=O)c1cnc(N[C@@H]2CCCC[C@@H]2N)nc1Nc1cccc(-n2nccn2)c1
Outline: as §1

[10] = compound: NC1(c2ccc(-c3nc4ccn5c(=O)[nH]nc5c4cc3-c3ccccc3)cc2)CCC1
Outline: as §1

[11] = compound: NCC(=O)Nc1ccc(-n2nc(C(F)(F)F)cc2-c2ccc3c(ccc4ccccc43)c2)cc1
Outline: as §1

[12] = compound: O=C(CCCCCCC(=O)Nc1ccccc1)NO [vorinostat]
Outline: as §1

[13] = compound: O=C(O)c1ccc2c(c1)nc(Nc1cccc(Cl)c1)c1ccncc12 [silmitasertib]
Outline: as §1

[14] = compound: O=C1NC(=O)C(c2cnc3ccccn23)=C1c1cn2c3c(cc(F)cc13)CN(C(=O)N1CCCCC1)CC2
Outline: as §1

[15] = compound: c1cn2cc(-c3ccc4cn[nH]c4c3)nc(Nc3ccc(N4CCOCC4)cc3)c2n1 [entospletinib]
Outline: as §1

Chain of UniProt Q9H6S0 (Q9H6S0 whole entry, looked up): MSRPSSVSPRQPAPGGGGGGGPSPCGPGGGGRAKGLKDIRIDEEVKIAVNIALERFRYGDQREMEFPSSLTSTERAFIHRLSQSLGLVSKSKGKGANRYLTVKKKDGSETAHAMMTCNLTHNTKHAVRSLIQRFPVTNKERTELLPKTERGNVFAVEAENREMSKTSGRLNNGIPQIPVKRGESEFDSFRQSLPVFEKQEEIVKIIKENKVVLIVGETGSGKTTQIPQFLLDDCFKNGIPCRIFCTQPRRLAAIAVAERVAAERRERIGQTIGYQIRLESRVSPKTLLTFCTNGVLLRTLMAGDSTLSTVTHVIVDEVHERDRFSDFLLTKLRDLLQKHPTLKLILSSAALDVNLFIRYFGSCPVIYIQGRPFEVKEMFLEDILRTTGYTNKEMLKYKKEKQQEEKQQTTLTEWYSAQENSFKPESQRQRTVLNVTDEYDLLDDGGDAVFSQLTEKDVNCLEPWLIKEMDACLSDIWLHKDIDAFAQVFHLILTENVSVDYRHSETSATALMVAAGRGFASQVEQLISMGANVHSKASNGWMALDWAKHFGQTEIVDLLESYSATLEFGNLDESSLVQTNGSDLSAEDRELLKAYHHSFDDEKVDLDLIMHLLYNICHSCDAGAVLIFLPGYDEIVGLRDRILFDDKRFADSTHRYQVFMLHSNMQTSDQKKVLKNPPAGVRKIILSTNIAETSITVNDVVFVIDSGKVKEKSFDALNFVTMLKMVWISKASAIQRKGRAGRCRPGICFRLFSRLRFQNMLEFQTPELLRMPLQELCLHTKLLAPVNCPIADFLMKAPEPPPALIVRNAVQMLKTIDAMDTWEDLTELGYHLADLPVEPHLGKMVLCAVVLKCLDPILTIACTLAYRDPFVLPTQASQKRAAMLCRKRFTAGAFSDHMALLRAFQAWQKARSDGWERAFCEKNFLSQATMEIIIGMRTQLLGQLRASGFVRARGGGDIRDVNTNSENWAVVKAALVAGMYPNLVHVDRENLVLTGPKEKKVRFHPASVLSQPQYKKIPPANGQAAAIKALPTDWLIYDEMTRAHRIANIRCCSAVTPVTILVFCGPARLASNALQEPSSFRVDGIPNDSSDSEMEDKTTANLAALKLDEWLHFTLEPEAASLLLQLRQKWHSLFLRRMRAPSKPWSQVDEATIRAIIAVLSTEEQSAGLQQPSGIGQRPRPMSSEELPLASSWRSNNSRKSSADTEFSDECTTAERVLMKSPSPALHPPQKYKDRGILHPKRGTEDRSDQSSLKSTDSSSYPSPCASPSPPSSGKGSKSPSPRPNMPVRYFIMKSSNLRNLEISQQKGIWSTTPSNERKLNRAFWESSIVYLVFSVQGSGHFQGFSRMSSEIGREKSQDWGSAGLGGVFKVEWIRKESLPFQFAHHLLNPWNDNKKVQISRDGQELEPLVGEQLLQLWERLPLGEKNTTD
Chain of UniProt Q96QU8 (Q96QU8 whole entry, looked up): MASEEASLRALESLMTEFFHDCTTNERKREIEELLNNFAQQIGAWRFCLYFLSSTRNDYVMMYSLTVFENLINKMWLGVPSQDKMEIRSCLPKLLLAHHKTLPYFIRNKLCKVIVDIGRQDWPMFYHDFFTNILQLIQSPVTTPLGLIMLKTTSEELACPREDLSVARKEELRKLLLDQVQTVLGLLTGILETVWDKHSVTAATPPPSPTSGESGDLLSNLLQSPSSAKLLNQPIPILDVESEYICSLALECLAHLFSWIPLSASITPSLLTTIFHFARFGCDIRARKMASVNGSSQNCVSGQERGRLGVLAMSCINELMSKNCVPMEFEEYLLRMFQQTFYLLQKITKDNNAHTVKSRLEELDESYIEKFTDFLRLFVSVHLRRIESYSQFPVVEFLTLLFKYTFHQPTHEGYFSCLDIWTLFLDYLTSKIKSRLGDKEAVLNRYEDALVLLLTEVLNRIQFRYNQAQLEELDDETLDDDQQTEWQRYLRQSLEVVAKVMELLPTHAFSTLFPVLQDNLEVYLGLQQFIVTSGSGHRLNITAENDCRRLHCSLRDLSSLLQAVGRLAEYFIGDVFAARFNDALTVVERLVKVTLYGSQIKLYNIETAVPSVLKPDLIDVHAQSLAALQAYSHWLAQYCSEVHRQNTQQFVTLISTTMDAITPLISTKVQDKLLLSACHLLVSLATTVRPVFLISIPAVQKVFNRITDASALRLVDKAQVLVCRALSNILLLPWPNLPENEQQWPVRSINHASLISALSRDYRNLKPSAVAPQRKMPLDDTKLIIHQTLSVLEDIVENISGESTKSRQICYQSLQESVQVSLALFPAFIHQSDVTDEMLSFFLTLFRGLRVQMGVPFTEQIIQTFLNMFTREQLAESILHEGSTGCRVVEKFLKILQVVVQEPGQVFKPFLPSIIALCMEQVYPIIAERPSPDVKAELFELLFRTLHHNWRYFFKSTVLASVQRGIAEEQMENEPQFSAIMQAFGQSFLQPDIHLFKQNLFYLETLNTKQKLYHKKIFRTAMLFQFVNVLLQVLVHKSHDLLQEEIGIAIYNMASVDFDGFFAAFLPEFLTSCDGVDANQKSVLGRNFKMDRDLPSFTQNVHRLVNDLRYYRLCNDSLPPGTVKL
Chain of UniProt Q86Y07 (Q86Y07 whole entry, looked up): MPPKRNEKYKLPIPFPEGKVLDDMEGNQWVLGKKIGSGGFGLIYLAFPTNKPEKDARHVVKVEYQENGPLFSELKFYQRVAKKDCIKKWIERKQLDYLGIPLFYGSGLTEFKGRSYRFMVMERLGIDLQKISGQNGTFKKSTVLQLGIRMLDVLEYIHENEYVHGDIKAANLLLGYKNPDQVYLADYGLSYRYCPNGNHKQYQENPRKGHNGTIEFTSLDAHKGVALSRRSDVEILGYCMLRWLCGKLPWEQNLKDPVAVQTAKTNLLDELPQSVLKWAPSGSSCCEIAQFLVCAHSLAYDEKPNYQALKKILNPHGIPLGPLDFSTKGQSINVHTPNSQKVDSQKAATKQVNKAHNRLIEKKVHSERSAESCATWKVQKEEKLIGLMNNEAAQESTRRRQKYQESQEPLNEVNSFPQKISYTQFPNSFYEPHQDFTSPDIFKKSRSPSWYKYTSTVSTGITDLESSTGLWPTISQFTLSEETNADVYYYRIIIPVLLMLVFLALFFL
Chain of UniProt P40818 (P40818 whole entry, looked up): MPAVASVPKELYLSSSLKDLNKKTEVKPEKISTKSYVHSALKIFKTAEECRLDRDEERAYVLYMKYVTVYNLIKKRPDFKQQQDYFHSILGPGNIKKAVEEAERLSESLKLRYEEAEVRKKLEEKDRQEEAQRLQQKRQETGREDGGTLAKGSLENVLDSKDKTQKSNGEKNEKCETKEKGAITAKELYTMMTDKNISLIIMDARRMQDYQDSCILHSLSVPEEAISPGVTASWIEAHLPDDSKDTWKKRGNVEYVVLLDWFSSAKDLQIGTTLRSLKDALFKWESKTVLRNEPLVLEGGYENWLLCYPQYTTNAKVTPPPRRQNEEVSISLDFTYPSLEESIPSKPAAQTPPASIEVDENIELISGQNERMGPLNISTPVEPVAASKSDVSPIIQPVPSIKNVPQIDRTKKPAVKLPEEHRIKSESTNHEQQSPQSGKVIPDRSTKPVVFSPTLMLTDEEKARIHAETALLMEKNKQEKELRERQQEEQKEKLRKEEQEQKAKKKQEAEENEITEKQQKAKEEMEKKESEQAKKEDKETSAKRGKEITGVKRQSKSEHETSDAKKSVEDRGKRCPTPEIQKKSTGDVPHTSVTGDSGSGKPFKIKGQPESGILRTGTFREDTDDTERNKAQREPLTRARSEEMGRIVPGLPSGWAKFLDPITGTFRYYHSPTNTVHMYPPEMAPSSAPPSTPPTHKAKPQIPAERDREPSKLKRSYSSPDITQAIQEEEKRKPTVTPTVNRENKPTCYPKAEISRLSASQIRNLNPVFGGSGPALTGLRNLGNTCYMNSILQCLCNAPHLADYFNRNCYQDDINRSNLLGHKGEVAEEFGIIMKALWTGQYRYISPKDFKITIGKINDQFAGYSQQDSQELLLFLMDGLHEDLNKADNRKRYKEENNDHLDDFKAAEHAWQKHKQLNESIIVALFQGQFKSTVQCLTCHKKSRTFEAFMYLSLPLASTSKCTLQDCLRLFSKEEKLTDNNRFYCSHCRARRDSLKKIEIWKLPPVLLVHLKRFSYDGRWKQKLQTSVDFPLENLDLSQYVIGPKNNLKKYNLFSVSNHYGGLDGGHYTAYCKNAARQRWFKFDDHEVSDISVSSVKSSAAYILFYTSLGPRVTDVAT
Chain of UniProt Q08AM6 (Q08AM6 whole entry, looked up): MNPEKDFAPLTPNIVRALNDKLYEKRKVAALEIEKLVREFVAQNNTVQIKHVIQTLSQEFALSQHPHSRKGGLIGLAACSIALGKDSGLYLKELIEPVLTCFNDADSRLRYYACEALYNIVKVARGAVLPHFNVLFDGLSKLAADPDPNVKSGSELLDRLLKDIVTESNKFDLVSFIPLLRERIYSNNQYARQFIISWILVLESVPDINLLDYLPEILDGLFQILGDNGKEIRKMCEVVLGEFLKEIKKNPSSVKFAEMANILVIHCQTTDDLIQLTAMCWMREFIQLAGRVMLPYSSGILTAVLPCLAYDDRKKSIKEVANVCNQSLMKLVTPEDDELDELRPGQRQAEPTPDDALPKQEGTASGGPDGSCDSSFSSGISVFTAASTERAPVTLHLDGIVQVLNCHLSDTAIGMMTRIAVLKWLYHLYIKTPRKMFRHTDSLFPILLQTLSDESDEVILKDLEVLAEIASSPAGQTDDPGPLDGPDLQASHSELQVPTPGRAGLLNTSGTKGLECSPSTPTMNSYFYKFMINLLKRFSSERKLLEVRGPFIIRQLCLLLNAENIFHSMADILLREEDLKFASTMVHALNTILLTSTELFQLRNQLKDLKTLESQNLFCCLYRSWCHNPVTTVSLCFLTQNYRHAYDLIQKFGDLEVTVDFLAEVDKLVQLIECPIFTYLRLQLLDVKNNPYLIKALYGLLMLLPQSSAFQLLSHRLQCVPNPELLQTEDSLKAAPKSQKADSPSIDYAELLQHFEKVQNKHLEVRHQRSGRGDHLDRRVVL

Target | log2 fold change [1] | log2 fold change [2] | log2 fold change [3] | log2 fold change [4] | log2 fold change [5] | log2 fold change [6] | log2 fold change [7] | log2 fold change [8] | log2 fold change [9] | log2 fold change [10] | log2 fold change [11] | log2 fold change [12] | log2 fold change [13] | log2 fold change [14] | log2 fold change [15]
VPS28 (UniProt Q9UK41) | -0.031 | 0.034 | 0.021 | 0.004 | 0.086 | 0.081 | 0.029 | -0.038 | 0.012 | -0.027 | 0.03 | -0.37 (active) | -0.002 | -0.043 | 0.033
UXT isoform 2 (UniProt Q9UBK9) | 0.012 | -0.019 | 0.079 | 0.019 | -0.05 | -0.03 | -0.015 | -0.04 | -0.026 | -0.036 | -0.003 | 0.037 | -0.039 | -0.025 | 0.02
ZNF845 (UniProt Q96IR2) | 0 | 0.087 | -0.038 | -0.053 | 0.021 | -0.033 | -0.006 | 0.122 | 0.016 | 0.163 | -0.074 | -0.297 | 0.364 (active) | -0.113 | –
VRK2 (UniProt Q86Y07) | 0.048 | 0.219 | 0.185 | 0.017 | 0.17 | -0.044 | -0.018 | 0.026 | -0.003 | -0.006 | -0.158 | -0.166 | -0.022 | 0.039 | -0.064
VPS35L (UniProt Q7Z3J2) | -0.019 | -0.006 | -0.088 | 0.022 | 0.008 | -0.046 | 0.03 | 0.043 | 0.001 | -0.044 | 0.019 | -0.266 (active) | 0.027 | -0.006 | 0.015
UQCRC2 (UniProt P22695) | 0.034 | -0.028 | 0 | 0.004 | -0.043 | 0.007 | -0.011 | 0.02 | -0.008 | 0.011 | 0.01 | 0.123 | -0.013 | 0.03 | 0.007
USP3 (UniProt Q9Y6I4) | 0.045 | -0.015 | -0.028 | 0.028 | 0.008 | -0.01 | -0.054 | 0.107 | -0.005 | -0.042 | 0.015 | -0.469 (active) | -0.026 | 0.015 | -0.013
YWHAQ (UniProt P27348) | -0.008 | -0.005 | 0.04 | 0.037 | 0.011 | 0.095 | 0.019 | -0.023 | -0.035 | 0.014 | -0.047 | -0.052 | -0.012 | 0.013 | 0.022
USP8 (UniProt P40818) | -0.014 | -0.007 | 0.005 | 0.042 | 0.024 | -0.015 | -0.01 | 0.016 | -0.016 | 0.026 | 0.012 | -0.324 (active) | 0.013 | 0.009 | 0.012
XPOT (UniProt O43592) | -0.011 | -0.017 | -0.064 | 0 | -0.004 | -0.056 | 0.005 | 0.037 | 0.003 | -0.001 | -0.012 | -0.656 (active) | 0.035 | 0.009 | 0.037
ZNHIT6 (UniProt Q9NWK9) | -0.023 | 0 | -0.037 | -0.005 | 0.004 | -0.04 | 0.014 | 0.087 | 0.028 | -0.022 | 0.001 | -0.218 (active) | -0.041 | 0.002 | -0.062
WDHD1 (UniProt O75717) | -0.008 | 0.026 | -0.023 | 0.012 | 0.01 | -0.029 | -0.01 | 0.008 | 0.013 | 0.01 | -0.011 | -0.259 (active) | 0.02 | -0.018 | 0.016
WIPI2 (UniProt Q9Y4P8) | 0.032 | 0.043 | 0.007 | -0.018 | -0.004 | -0.054 | 0.011 | 0.053 | -0.005 | 0.021 | -0.036 | -0.303 (active) | 0.033 | -0.005 | -0.008
XPO1 (UniProt O14980) | 0.011 | -0.011 | -0.038 | -0.014 | 0.021 | -0.007 | -0.009 | 0.021 | 0.011 | 0.006 | 0.009 | -0.233 (active) | 0.003 | -0.001 | 0.036
ZNF451 (UniProt Q9Y4E5) | 0.016 | 0.013 | -0.028 | -0.033 | 0.02 | -0.044 | -0.049 | 0.022 | 0.044 | -0.038 | 0.064 | -0.538 (active) | -0.003 | -0.013 | 0.019
VAV1 (UniProt P15498) | 0.022 | -0.031 | 0.007 | 0.009 | 0.04 | 0.022 | 0 | -0.018 | 0.007 | -0.054 | -0.003 | -0.268 (active) | 0 | -0.027 | 0.004
WDCP (UniProt Q9H6R7) | -0.01 | 0.001 | -0.035 | 0.006 | -0.018 | -0.107 | 0.009 | 0.014 | -0.069 | 0.007 | -0.066 | -0.233 (active) | 0.022 | 0.02 | -0.036
ZNF598 isoform 3 (UniProt Q86UK7) | -0.004 | -0.022 | -0.063 | 0.031 | 0.032 | -0.023 | -0.019 | 0.01 | 0.011 | 0.029 | 0.01 | -0.338 (active) | 0 | 0.024 | -0.017
VAC14 (UniProt Q08AM6) | -0.014 | 0.018 | -0.022 | 0.009 | 0.058 | -0.07 | -0.059 | 0.012 | -0.002 | -0.027 | -0.02 | -0.229 (active) | 0.041 | 0.005 | -0.008
YTHDC2 (UniProt Q9H6S0) | 0.006 | -0.001 | -0.043 | 0.03 | 0.03 | -0.046 | 0.022 | 0.06 | -0.007 | -0.054 | 0.061 | -0.231 (active) | -0.007 | 0.018 | 0.013
XPO6 (UniProt Q96QU8) | 0.005 | 0.027 | -0.008 | -0.054 | -0.026 | -0.123 | -0.018 | 0.078 | 0.033 | -0.04 | -0.034 | -0.401 (active) | 0.049 | -0.031 | -0.027
